Each structure is given as a SMILES string. Several values for one entry are separate records, joined by “and”; a condition that tells them apart may be missing. Equal values may be shown once. Results filed as inconclusive are left out. Some compounds were tested as several samples or in several runs, with calls that do not always agree. Activity calls are given as the source filed them. How the source made its calls: active means hit-call score of the fitted dose curve at least 0.9, where 1 is the maximum; inconclusive means response in the unintended direction; inactive means score below 0.9.

Chain of Peroxisome proliferator-activated receptor gamma (Homo sapiens) (P37231 whole entry, looked up, the tested form may be a part): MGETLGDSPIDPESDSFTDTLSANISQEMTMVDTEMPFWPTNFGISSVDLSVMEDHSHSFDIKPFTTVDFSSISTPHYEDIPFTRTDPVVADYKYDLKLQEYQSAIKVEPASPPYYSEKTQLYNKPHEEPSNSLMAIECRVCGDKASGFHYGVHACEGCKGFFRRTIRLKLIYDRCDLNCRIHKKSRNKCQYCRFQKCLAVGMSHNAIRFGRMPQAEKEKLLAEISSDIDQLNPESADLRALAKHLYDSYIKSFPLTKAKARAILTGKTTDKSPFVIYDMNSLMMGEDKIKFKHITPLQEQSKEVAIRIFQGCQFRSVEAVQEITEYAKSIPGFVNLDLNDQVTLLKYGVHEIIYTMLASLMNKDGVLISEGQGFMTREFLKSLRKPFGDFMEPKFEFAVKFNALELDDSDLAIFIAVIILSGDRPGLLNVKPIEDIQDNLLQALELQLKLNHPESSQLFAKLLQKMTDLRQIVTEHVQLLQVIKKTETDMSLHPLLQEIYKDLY

The first assay concerns the target Peroxisome proliferator-activated receptor gamma (Homo sapiens) (UniProt P37231). The assay is described as follows: ATG_PPARg_TRANS: Attagene TRANS-FACTORIAL HepG2 Assay for human Peroxisome Proliferator-activated Receptor-gamma (PPARg) (AID 2283007). The gist of the method: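 After 24 h of chemical exposure, transfected HepG2 cells carrying PPARγ-Gal4 chimera reporter constructs are lysed for RNA. Reporter transcripts are measured by RT-PCR and capillary electrophoresis with fluorescent labelling, and gain of signal is fitted versus DMSO.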
What is called AC50 is the concentration at which the activity in the assay is half-maximal. For `CCCCC(CC)CN1C(=O)C2C3C=CC(C3)C2C1=O` (stereo not given), the AC50 is 50 µM (active).

In the case of `O=C(O)C1(C(=O)Nc2ccc(Cl)cc2Cl)CC1`, the AC50 was 35.1 µM (active).

With `COC(=O)c1ccccc1C(=O)O`, the compound was called inactive.

Consider `c1ccc(Nc2ccccc2)cc1`, for which the half-maximal activity concentration (AC50) was 50 µM (active).

For the compound `CCOC(=O)NCCOc1ccc(Oc2ccccc2)cc1`, the AC50 was 19.3 µM (active).

`CC(C)(c1ccc(O)cc1)c1ccc(O)cc1`: the AC50 was 14.2 µM (active) and 18.3 µM (active) and 25.8 µM (active); the compound was called inactive.

With `O=C(Nc1ccc([N+](=O)[O-])cc1Cl)c1cc(Cl)ccc1O`, the result was inactive.

Take `COC(=O)c1cccc(C)c1S(=O)(=O)NC(=O)Nc1nc(OCC(F)(F)F)nc(N(C)C)n1`: the outcome was inactive.

As for `CCCCOC(=O)[C@@H](C)Oc1ccc(Oc2ccc(C(F)(F)F)cn2)cc1`, the outcome was inactive.

`O=C(c1ccc(O)cc1O)c1ccc(O)cc1O`: the AC50 was 49.1 µM (active) [middle of 4 runs].

For `CC(C)(C)[C@@H](O)[C@@H](Cc1ccc(Cl)cc1)n1cncn1`, the call was inactive.

For `c1ccc2[nH]c(-c3cscn3)nc2c1`, the compound was called inactive.

Consider `CCOC(=O)C(C)Oc1ccc(Oc2nc3ccc(Cl)cc3o2)cc1` (stereo not given), for which the result was inactive.

For the compound `CCC(C)OC(=O)N1CCCCC1CCO` (stereo not given), the compound was classed as inactive.

For `N#CSCSc1nc2ccccc2s1`, the AC50 was 23.1 µM (active) and the result was inactive.

`CCN(Cc1c(F)cccc1Cl)c1c([N+](=O)[O-])cc(C(F)(F)F)cc1[N+](=O)[O-]`: the call was inactive.

For `CC(C)CCCCCCc1ccc(O)cc1`, the AC50 was 11.1 µM (active) and the result was inactive.

With `COC(=O)c1c(Cl)nn(C)c1S(=O)(=O)NC(=O)Nc1nc(OC)cc(OC)n1`, the compound was classed as inactive.

As to `C[C@]12C[C@H](O)[C@H]3[C@@H](CCC4=CC(=O)CC[C@@]43C)[C@@H]1CC[C@@H]2C(=O)CO`, the call was inactive.

Turning to `C#C[C@]1(O)CC[C@H]2[C@@H]3CCC4=CC(=O)CC[C@@H]4[C@H]3CC[C@@]21CC`, the compound was classed as inactive.

On to `CCCN(CCC)c1c([N+](=O)[O-])cc(C(F)(F)F)c(N)c1[N+](=O)[O-]`, for which the result was inactive.

Take `COC(=O)c1ccc(CNS(C)(=O)=O)cc1S(=O)(=O)NC(=O)Nc1nc(OC)cc(OC)n1`: the call was inactive.

With `CCSC(=O)N(CC(C)C)CC(C)C`, the outcome was inactive.

For `CCCOC(=O)c1ccc(C(=O)OCCC)nc1`, the compound was classed as inactive.

`COC(=O)c1ccccc1S(=O)(=O)NC(=O)Nc1nc(OC(F)F)cc(OC(F)F)n1`: the compound was classed as inactive.

Turning to `CCCCOC(=O)C(C)Oc1ccc(Oc2ccc(C(F)(F)F)cn2)cc1` (stereo not given), the call was inactive.

Regarding `COc1nc(C)nc(NC(=O)NS(=O)(=O)c2ccccc2OCCCl)n1`, the outcome was inactive.

As for `O=C(c1ccccc1)C1CCCCC1`, the AC50 is 61.5 µM (active) and the compound was called inactive.

As to `CC(=O)S[C@@H]1CC2=CC(=O)CC[C@]2(C)[C@H]2CC[C@@]3(C)[C@@H](CC[C@@]34CCC(=O)O4)[C@H]12`, the result was inactive.

For the next assay, the target named is Nuclear receptor subfamily 1 group I member 2 (Homo sapiens) (UniProt O75469). Nature of the assay: ATG_PXR_TRANS: Attagene TRANS-FACTORIAL HepG2 Assay for human Pregnane X Receptor (PXR) (AID 2283008). The gist of the method: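 Transactivation by exogenous PXR–GAL4 fusion measured as reporter transcript induction after 24 h compound treatment of transfected human HepG2 cells. Read-out via RT-PCR and capillary electrophoresis of labelled fragments, fitted upward relative to DMSO.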
Chain of Nuclear receptor subfamily 1 group I member 2 (Homo sapiens) (O75469 whole entry, looked up, the tested form may be a part): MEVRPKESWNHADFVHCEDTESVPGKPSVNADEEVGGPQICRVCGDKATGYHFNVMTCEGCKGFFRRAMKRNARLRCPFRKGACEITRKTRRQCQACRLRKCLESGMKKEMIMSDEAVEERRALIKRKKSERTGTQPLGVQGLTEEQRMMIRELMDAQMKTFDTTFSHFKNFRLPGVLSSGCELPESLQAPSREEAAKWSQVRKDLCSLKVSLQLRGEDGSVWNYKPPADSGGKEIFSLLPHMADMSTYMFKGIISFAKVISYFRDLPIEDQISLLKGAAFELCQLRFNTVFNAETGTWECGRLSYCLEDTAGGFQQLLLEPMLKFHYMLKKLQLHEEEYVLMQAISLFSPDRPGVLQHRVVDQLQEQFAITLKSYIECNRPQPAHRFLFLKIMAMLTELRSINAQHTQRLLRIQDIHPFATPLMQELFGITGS
For the compound `CCCCC(CC)CN1C(=O)C2C3C=CC(C3)C2C1=O` (stereo not given), the AC50 was 14.6 µM (active).

For the compound `O=C(O)C1(C(=O)Nc2ccc(Cl)cc2Cl)CC1`, the outcome was inactive.

For the compound `COC(=O)c1ccccc1C(=O)O`, the result was inactive.

Regarding `c1ccc(Nc2ccccc2)cc1`, the compound was classed as inactive.

`CCOC(=O)NCCOc1ccc(Oc2ccccc2)cc1`: the call was inactive.

On to `CC(C)(c1ccc(O)cc1)c1ccc(O)cc1`, for which the call was inactive.

For `O=C(Nc1ccc([N+](=O)[O-])cc1Cl)c1cc(Cl)ccc1O`, the result was inactive.

Turning to `COC(=O)c1cccc(C)c1S(=O)(=O)NC(=O)Nc1nc(OCC(F)(F)F)nc(N(C)C)n1`, the call was inactive.

As to `CCCCOC(=O)[C@@H](C)Oc1ccc(Oc2ccc(C(F)(F)F)cn2)cc1`, the compound was called inactive.

Turning to `O=C(c1ccc(O)cc1O)c1ccc(O)cc1O`, the compound was called inactive.

Regarding `CC(C)(C)[C@@H](O)[C@@H](Cc1ccc(Cl)cc1)n1cncn1`, the result was inactive.

For the compound `c1ccc2[nH]c(-c3cscn3)nc2c1`, the call was inactive.

With `CCOC(=O)C(C)Oc1ccc(Oc2nc3ccc(Cl)cc3o2)cc1` (stereo not given), the outcome was inactive.

On to `CCC(C)OC(=O)N1CCCCC1CCO` (stereo not given), for which the AC50 is 9.99 µM (active) and the compound was called inactive.

`N#CSCSc1nc2ccccc2s1`: the result was inactive.

As for `CCN(Cc1c(F)cccc1Cl)c1c([N+](=O)[O-])cc(C(F)(F)F)cc1[N+](=O)[O-]`, the AC50 was 3.41 µM (active).

For `CCNc1nc(N)nc(Cl)n1`, the call was inactive.

As to `COC(=O)c1c(Cl)nn(C)c1S(=O)(=O)NC(=O)Nc1nc(OC)cc(OC)n1`, the compound was called inactive.

`C[C@]12C[C@H](O)[C@H]3[C@@H](CCC4=CC(=O)CC[C@@]43C)[C@@H]1CC[C@@H]2C(=O)CO`: the AC50 was 27.7 µM (active) and 11.4 µM (active); the call was inactive.

With `C#C[C@]1(O)CC[C@H]2[C@@H]3CCC4=CC(=O)CC[C@@H]4[C@H]3CC[C@@]21CC`, the AC50 is 9.53 µM (active) and the compound was called inactive.

With `CCCN(CCC)c1c([N+](=O)[O-])cc(C(F)(F)F)c(N)c1[N+](=O)[O-]`, the AC50 was 3.98 µM (active).

Turning to `COC(=O)c1ccc(CNS(C)(=O)=O)cc1S(=O)(=O)NC(=O)Nc1nc(OC)cc(OC)n1`, the call was inactive.

For `CCCOC(=O)c1ccc(C(=O)OCCC)nc1`, the call was inactive.

In the case of `CCCCOC(=O)C(C)Oc1ccc(Oc2ccc(C(F)(F)F)cn2)cc1` (stereo not given), the result was inactive.

With `COc1nc(C)nc(NC(=O)NS(=O)(=O)c2ccccc2OCCCl)n1`, the AC50 was 40 µM (active) and the result was inactive.

On to `O=C(c1ccccc1)C1CCCCC1`, for which the AC50 is 29.1 µM (active) and 8.99 µM (active) and 19.7 µM (active); the call was inactive.

Take `CC(=O)S[C@@H]1CC2=CC(=O)CC[C@]2(C)[C@H]2CC[C@@]3(C)[C@@H](CC[C@@]34CCC(=O)O4)[C@H]12`: the outcome was inactive.

For the origin of these results see PubChem BioAssay (EPA / NIEHS).
